Here are results for 40 compounds from PubChem BioAssay (NCI).

SMILES strings stand for the structures. Compounds without any hit were thinned out: in the full panel of roughly 79,000, 15% have a hit. Values without a mark were called inactive. Active and inactive are the calls of the source. Cut-off read from the data, not from the text of the source: active = growth inhibition above about 70%; inactive = the rest.

A short description of one experiment: NCI Yeast Anticancer Drug Screen. Data for the rad50 strain (AID 155).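 Note: 0% = growth of vehicle-only cultures of the same strain.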 To be noted: S. cerevisiae rad50 strain growth inhibition; at 50.0 µM; active compounds read high. In a few lines:
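Vehicle-treated cultures provide the reference for the growth inhibition reported for compound-exposed, repair-deficient yeast.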
As for `CCc1nc(N)nc(N)c1-c1ccc(NCCN)c(N)c1`, the growth inhibition was 3.4%.

`Cc1cc[n+](C2=C([O-])C3=C(C(=O)C2=O)C2c4ccccc4C3c3ccccc32)c(C)c1`: the growth inhibition is 98.5% (active).

On to `CC(=O)Oc1ccc2c(c1)Cc1cc([N+](=O)[O-])ccc1-2`, for which the growth inhibition was 8.45%.

For `O=C(CBr)c1c2c(cc3c1CCCC3)CCCC2`, the growth inhibition is 1.75%.

Regarding `CCCCc1c(C#N)c(=O)n2c(N)c(C#N)cnc2c1SC`, the growth inhibition was 18.9%.

Take `CC(Cc1ccccc1)Nc1ccccc1` (stereo not given): the growth inhibition is 17.8%.

On to `COc1c(-c2cccs2)oc2c(CC(=O)O)cccc2c1=O`, for which the growth inhibition was 10.9%.

In the case of `CCN(CC)CCNc1ccc2ncn3c4ccccc4c(=O)c1c23`, the growth inhibition is 19.9%.

Take `O=C(SCSC(=O)c1ccccc1)c1ccccc1`: the growth inhibition is -11.3%.

For the compound `CCNc1ccc(N=Nc2ccc(-c3ccc(N=Nc4ccc(NCC)c5ccccc45)c(OC)c3)cc2OC)c2ccccc12`, the growth inhibition is -1.15%.

Turning to `COc1cc(C(C)O)c[n+](CCc2c[nH]c3ccccc23)c1` (stereo not given), the growth inhibition was -30%.

Regarding `N/N=C1/C(=O)N(c2ccc(S(N)(=O)=O)cc2)C(=O)C1C(=O)Nc1ccc(S(N)(=O)=O)cc1` (stereo not given), the growth inhibition was -4%.

Take `Cc1nc2cc(Nc3ccccc3C(=O)O)ccc2s1`: the growth inhibition was -43.3%.

For `N#CCCCCCCl`, the growth inhibition was -9.35%.

On to `CCCCCCCC[N+](C)(C)CC#CC[N+](C)(C)CCCCCCCC`, for which the growth inhibition was 46.2%.

For `CCOC(=O)Cc1nnc2n(-c3ccccc3)c(=O)c3ccccc3n12`, the growth inhibition is -23.6%.

Regarding `O=P(O)(O)Oc1ccc(NCCO)cc1`, the growth inhibition is -9.5%.

Consider `CC(C)c1ccccc1[S+]1OC(C)(C)c2ccccc21` (stereo not given), for which the growth inhibition is -4.9%.

On to `O=P(O)(O)c1ccc(-c2ccc(P(=O)(O)O)cc2)cc1`, for which the growth inhibition was -4.7%.

Take `NC(=O)NC(=S)NC(=O)c1ccccc1`: the growth inhibition was -2.95%.

On to `CC(C)C1=CC(=Nc2ccc(N(C)C)cc2)C=CC1=O`, for which the growth inhibition was -1.35%.

On to `OCc1ccc(O)c(CO)n1`, for which the growth inhibition was -8.85%.

Take `N#CCCC(CC#N)S(=O)(=O)O` (stereo not given): the growth inhibition was 14.3%.

On to `OCC1COc2cc(Cl)c(Cl)cc2O1` (stereo not given), for which the growth inhibition is 47.8%.

As to `O=C1OC2c3ccccc3C3CC(=O)C2C13` (stereo not given), the growth inhibition was 10.2%.

Turning to `Nc1ccc(/C=C\C(=O)c2ccccc2)cc1`, the growth inhibition was 16.4%.

As for `c1ccc(C2Nc3ccccc3C3OCCCC23)cc1` (stereo not given), the growth inhibition is 2.35%.

Consider `CN(C)c1nc(N(C)C)n2c(-c3ccccc3[N+](=O)[O-])nnc2n1`, for which the growth inhibition is 48.3%.

On to `COc1ccc(OC)c(NC(=O)c2ccccc2Cl)c1`, for which the growth inhibition was -4.85%.

As for `CCOC(CCCl)c1ccc(C)cc1` (stereo not given), the growth inhibition was -25.2%.

Take `N#CC/C(C#N)=C/OC(=O)c1ccc(Cl)cc1`: the growth inhibition is 12.2%.

`CC(=O)Nc1ccccc1Sc1ccccc1`: the growth inhibition was -6.5%.

As to `C(=C\c1nc2ccccc2nc1/C=C/c1ccccc1)/c1ccccc1`, the growth inhibition was -25.9%.

As for `O=C(O)c1ccccc1[N+](=O)[O-]`, the growth inhibition is -4.1%.

As to `Cc1ccc(C)c2nc3c(C)ccc(C)c3cc12`, the growth inhibition was 22.5%.

For `CC(=O)N1CN=C2Sc3ccccc3N2C1`, the growth inhibition is 4.05%.

Take `O=c1[nH]cnc2c1sc(=S)n2-c1ccccc1`: the growth inhibition was 7.15%.

Take `Cc1ccc(N)c(C(=O)Nc2ccc(Br)cc2)c1`: the growth inhibition is -19.6%.

`CC(C)C1=CC2=C(C(=O)C1=O)C13CCCC(C)(C)C1CC2OC3=O` (stereo not given): the growth inhibition is 14.3%.

Consider `CC(C)(C)OC(=O)N/N=C\c1ccnc2ccccc12`, for which the growth inhibition is -8.1%.

Another experiment in a line: NCI Yeast Anticancer Drug Screen. Data for the mec2-1 strain (AID 157). The following applies: S. cerevisiae mec2-1 strain, at 50.0 µM, active compounds read high. In a few lines:
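Test agents were screened against the mec2-1 yeast strain, with defined DNA repair or cell cycle alteration. Growth was scored as inhibition against vehicle-only controls.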
For the compound `CCc1nc(N)nc(N)c1-c1ccc(NCCN)c(N)c1`, the growth inhibition was 6.35%.

On to `Cc1cc[n+](C2=C([O-])C3=C(C(=O)C2=O)C2c4ccccc4C3c3ccccc32)c(C)c1`, for which the growth inhibition is 98.7% (active).

`CC(=O)Oc1ccc2c(c1)Cc1cc([N+](=O)[O-])ccc1-2`: the growth inhibition was 14.2%.

For `O=C(CBr)c1c2c(cc3c1CCCC3)CCCC2`, the growth inhibition was -1.35%.

In the case of `CCCCc1c(C#N)c(=O)n2c(N)c(C#N)cnc2c1SC`, the growth inhibition was 8.45%.

Regarding `CC(Cc1ccccc1)Nc1ccccc1` (stereo not given), the growth inhibition was 3.5%.

On to `COc1c(-c2cccs2)oc2c(CC(=O)O)cccc2c1=O`, for which the growth inhibition was -10.8%.

On to `CCN(CC)CCNc1ccc2ncn3c4ccccc4c(=O)c1c23`, for which the growth inhibition is 8.85%.

Consider `O=C(SCSC(=O)c1ccccc1)c1ccccc1`, for which the growth inhibition is 10.9%.

For `CCNc1ccc(N=Nc2ccc(-c3ccc(N=Nc4ccc(NCC)c5ccccc45)c(OC)c3)cc2OC)c2ccccc12`, the growth inhibition was 18.1%.

As to `COc1cc(C(C)O)c[n+](CCc2c[nH]c3ccccc23)c1` (stereo not given), the growth inhibition was -19.5%.

Take `N/N=C1/C(=O)N(c2ccc(S(N)(=O)=O)cc2)C(=O)C1C(=O)Nc1ccc(S(N)(=O)=O)cc1` (stereo not given): the growth inhibition was 15.6%.

As to `Cc1nc2cc(Nc3ccccc3C(=O)O)ccc2s1`, the growth inhibition was -36.6%.

`N#CCCCCCCl`: the growth inhibition was -26.9%.

`CCCCCCCC[N+](C)(C)CC#CC[N+](C)(C)CCCCCCCC`: the growth inhibition is -14.3%.

With `CCOC(=O)Cc1nnc2n(-c3ccccc3)c(=O)c3ccccc3n12`, the growth inhibition is -15.3%.

With `O=P(O)(O)Oc1ccc(NCCO)cc1`, the growth inhibition is -5%.

`CC(C)c1ccccc1[S+]1OC(C)(C)c2ccccc21` (stereo not given): the growth inhibition was 21.9%.

Consider `O=P(O)(O)c1ccc(-c2ccc(P(=O)(O)O)cc2)cc1`, for which the growth inhibition is 2.85%.

For the compound `NC(=O)NC(=S)NC(=O)c1ccccc1`, the growth inhibition was 0.95%.

As to `CC(C)C1=CC(=Nc2ccc(N(C)C)cc2)C=CC1=O`, the growth inhibition was 6.4%.

Turning to `OCc1ccc(O)c(CO)n1`, the growth inhibition was -26.3%.

With `N#CCCC(CC#N)S(=O)(=O)O` (stereo not given), the growth inhibition was 1.65%.

Turning to `OCC1COc2cc(Cl)c(Cl)cc2O1` (stereo not given), the growth inhibition was 9.65%.

Turning to `O=C1OC2c3ccccc3C3CC(=O)C2C13` (stereo not given), the growth inhibition was -5.7%.

In the case of `Nc1ccc(/C=C\C(=O)c2ccccc2)cc1`, the growth inhibition is 1.05%.

On to `c1ccc(C2Nc3ccccc3C3OCCCC23)cc1` (stereo not given), for which the growth inhibition is -4.3%.

As for `CN(C)c1nc(N(C)C)n2c(-c3ccccc3[N+](=O)[O-])nnc2n1`, the growth inhibition is 18.4%.

`COc1ccc(OC)c(NC(=O)c2ccccc2Cl)c1`: the growth inhibition was -1.95%.

For `CCOC(CCCl)c1ccc(C)cc1` (stereo not given), the growth inhibition is -42.2%.

For the compound `N#CC/C(C#N)=C/OC(=O)c1ccc(Cl)cc1`, the growth inhibition was -4.5%.

Take `CC(=O)Nc1ccccc1Sc1ccccc1`: the growth inhibition was -17.1%.

For `C(=C\c1nc2ccccc2nc1/C=C/c1ccccc1)/c1ccccc1`, the growth inhibition was -9.4%.

As to `O=C(O)c1ccccc1[N+](=O)[O-]`, the growth inhibition was 10.1%.

As for `Cc1ccc(C)c2nc3c(C)ccc(C)c3cc12`, the growth inhibition was 1.4%.

With `CC(=O)N1CN=C2Sc3ccccc3N2C1`, the growth inhibition was 0.2%.

On to `O=c1[nH]cnc2c1sc(=S)n2-c1ccccc1`, for which the growth inhibition was -10.5%.

Consider `Cc1ccc(N)c(C(=O)Nc2ccc(Br)cc2)c1`, for which the growth inhibition was -18.6%.

Consider `CC(C)C1=CC2=C(C(=O)C1=O)C13CCCC(C)(C)C1CC2OC3=O` (stereo not given), for which the growth inhibition is -45.1%.

Turning to `CC(C)(C)OC(=O)N/N=C\c1ccnc2ccccc12`, the growth inhibition is -8.75%.
